This note sets out measurements from PubChem BioAssay.

The subject of assay [1] is Human papillomavirus type 1a protein E7 (residues 44-93). Nature of the assay: small molecules binding HPV E7 44-93 – biochemical, small-molecule microarray, residues 44-93, 635 nm fluorescence, primary screen (AID 1108).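 Note: E7 fragment applied at 1 µg/mL in TBST for 1 h at 4 C; score combines spot fluorescence with its signal to noise ratio.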 To be noted: fluorescence 635 nm, higher = more signal.
A short description of assay [2]: hepatitis C replication reporter changes, two-sided – Huh7 cells, luciferase reporter, HCV replication inhibitor project, primary screen (AID 1109).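 Note: huh7 hepatoma cells harbouring a luciferase neomycin HCV replicon reporter; luciferase luminescence as measure of HCV replicon replication; test concentration not given here.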 To be noted: Huh7 HCV replicon luciferase reporter, 48 h; higher = more signal.
The target in assay [3] is Left-right determination factor 2 (Homo sapiens) (UniProt O00292). Put plainly: small molecules binding LEFTY2 protein – biochemical, small-molecule microarray, 635 nm fluorescence scan, primary screen (AID 1110). As to conditions: higher = more signal.
Assay [4] has as its target Calmodulin-1 (Homo sapiens) (UniProt P0DP23). Put plainly: small molecules binding calmodulin-1 with EGTA – biochemical, small-molecule microarray, Cy5-labelled CALM1, profiling panel (AID 1111).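 Note: labelled calmodulin applied in Tris saline Tween buffer holding calcium plus EGTA and DTT.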 To be noted: Cy5-CALM1 binding fluorescence, higher = more signal.
Assay [5] shares this target. Nature of the assay: small molecules binding Ca-loaded calmodulin-1 – biochemical, small-molecule microarray, Cy5-labelled CALM1, plus calcium, artefact control for SMM control-protein annotation, profiling panel (AID 1112).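 Note: score merges spot fluorescence with signal to noise from triplicate slides.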 As to conditions: Cy5-CALM1 binding fluorescence, higher = more signal.
The nature of assay [6]: probe aWnt5a binding to arrayed compounds – biochemical, biotinylated probe, 635/667 nm fluorescence, primary screen (AID 1113).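 Note: score merges 667 nm fluorescence intensity with signal-to-noise per printed feature.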 As to conditions: small-molecule microarray, higher = more signal.
The nature of assay [7]: probe aShh binding to arrayed compounds – biochemical, biotinylated probe, 635/667 nm fluorescence, primary screen (AID 1114).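 Note: probe is biotin-labelled aShh protein from a stem cell growth factor screen; measures binding of labelled protein to compounds printed on the slide; score merges feature fluorescence at 667 nm with signal-to-noise.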 To be noted: small-molecule microarray, higher = more signal.
Assay [8] in a line: probe aNog binding to arrayed compounds – biochemical, biotinylated probe, 635/667 nm fluorescence, primary screen (AID 1115).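 Note: probe is biotinylated aNog protein used at 0.15 µg/mL for 1 h at 4 C; z-score combines 667 nm fluorescence of each spot with its signal to noise.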 As to conditions: small-molecule microarray, higher = more signal.
In assay [9] the target is Torsin-1A-interacting protein 1 (Homo sapiens) (UniProt Q5JTV8). Nature of the assay: compound microarray binding of lysate hLAP1 – cell lysate, small-molecule microarray, COS7 lysate, 635/667 nm fluorescence, primary screen (AID 1116). To be noted: 635 nm fluorescence, higher = more signal.
Assay [10] has as its target Alpha-bungarotoxin (Bungarus multicinctus) (UniProt P60615). Nature of the assay: compounds binding labelled alpha-BTX control protein – biochemical, small-molecule microarray, Alexa647 label, 635/667 nm fluorescence, artefact control for SMM control protein annotation, profiling panel (AID 1117). As to conditions: alpha-BTX-A647 binding fluorescence, higher = more signal.

Torsin-1A-interacting protein 1 (Homo sapiens), sequence (Q5JTV8 whole entry, looked up): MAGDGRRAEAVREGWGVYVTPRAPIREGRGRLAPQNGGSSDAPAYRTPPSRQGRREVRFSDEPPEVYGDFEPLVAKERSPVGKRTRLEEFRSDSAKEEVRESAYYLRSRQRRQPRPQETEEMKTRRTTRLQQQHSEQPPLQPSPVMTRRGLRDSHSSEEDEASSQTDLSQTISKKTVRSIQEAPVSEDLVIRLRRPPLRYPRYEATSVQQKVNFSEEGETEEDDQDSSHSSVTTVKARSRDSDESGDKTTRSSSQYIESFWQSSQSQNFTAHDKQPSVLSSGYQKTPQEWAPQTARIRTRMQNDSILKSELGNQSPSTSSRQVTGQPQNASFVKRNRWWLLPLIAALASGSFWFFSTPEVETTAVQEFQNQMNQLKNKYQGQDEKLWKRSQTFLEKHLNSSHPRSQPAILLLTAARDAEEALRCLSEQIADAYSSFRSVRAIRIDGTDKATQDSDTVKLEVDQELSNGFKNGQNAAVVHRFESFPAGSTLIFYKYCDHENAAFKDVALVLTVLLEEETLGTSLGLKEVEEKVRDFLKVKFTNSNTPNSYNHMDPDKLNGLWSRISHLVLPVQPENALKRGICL
Left-right determination factor 2 (Homo sapiens), sequence (O00292 whole entry, looked up): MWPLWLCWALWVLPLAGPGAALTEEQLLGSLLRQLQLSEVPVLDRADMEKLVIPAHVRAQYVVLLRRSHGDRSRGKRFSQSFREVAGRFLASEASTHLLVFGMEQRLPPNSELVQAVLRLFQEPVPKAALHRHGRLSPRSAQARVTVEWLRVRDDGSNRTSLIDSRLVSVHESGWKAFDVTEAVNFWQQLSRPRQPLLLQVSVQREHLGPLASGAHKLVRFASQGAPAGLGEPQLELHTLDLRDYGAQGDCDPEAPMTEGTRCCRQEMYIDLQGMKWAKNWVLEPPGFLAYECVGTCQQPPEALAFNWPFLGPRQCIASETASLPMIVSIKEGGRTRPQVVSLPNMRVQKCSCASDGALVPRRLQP
Alpha-bungarotoxin (Bungarus multicinctus), sequence (P60615 whole entry, looked up): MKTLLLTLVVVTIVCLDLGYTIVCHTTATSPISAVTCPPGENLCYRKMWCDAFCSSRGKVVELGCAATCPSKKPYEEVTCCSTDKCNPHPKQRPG

Turning to `C=CC[C@@H]1C=CC(ON=C(C)C)[C@@H](CO)O1` (stereo not given in full), the composite z-score in [1] was -1.17; in assay [3], 0.0335; in assay [4], -0.253; in [5], 0.0283; in assay [6], -0.0701; in assay [7], -0.2. For the same compound, the composite z-score is -0.303 in [8], -0.275 in assay [9] and -0.139 in assay [10]. For the same compound, the z-score in assay [2] came out at 0.931.
On to `CC(C)CON=C1C[C@@H](O)[C@@H](O)[C@@H]2[C@@H]3C(=O)N(c4ccc(F)cc4F)C(=O)[C@@H]3CC[C@@H]12`, for which the composite z-score was 0.463 in [1]; 0.339 in [3]; 0.0012 in [4]; -0.541 in assay [5]; -0.0368 in assay [6]; -0.279 in [7]. The figures for the composite z-score in [8], in [9] and in assay [10] were -0.0563, 0.142 and 0.421, respectively. The z-score in [2] was -0.049.
`COc1ccc(COC(=O)NN=C2C[C@@H](O)[C@@H](O)[C@@H]3[C@@H]4C(=O)N(C(C)(C)C)C(=O)[C@@H]4CC[C@@H]23)cc1`: the composite z-score in [1] is 0.653; in assay [3], 1.27; in assay [4] it was 1.19; in assay [5] it was -0.306; in assay [6] it was -0.0566; in [7], -0.0626. Besides, the composite z-score was determined as 0.0498 in assay [8], 0.207 in assay [9] and 0.751 in assay [10]. For the same compound, the z-score in assay [2] was -0.828.
As for `O=C1C=C[C@@H](O)[C@@H]2[C@@H]3C(=O)N(C4CCCCC4)C(=O)[C@@H]3CC[C@@H]12`, the composite z-score was 0.502 in [1]; 0.71 in assay [3]; -0.0865 in [4]; -0.713 in assay [5]; -0.0459 in assay [6]; -0.0793 in [7]. Further, the composite z-score in [8] is -0.158; in [9], 0.191; in assay [10] it was 0.518. The compound also showed a z-score in [2] of -4.18.
On to `COc1ccc(COC(=O)NN=C2C[C@@H](O)[C@@H](O)[C@@H]3[C@@H]4C(=O)N([C@@H](C)c5ccccc5)C(=O)[C@@H]4CC[C@H]23)cc1`, for which the composite z-score in [1] was -1.05; in assay [3] it was -0.291; in assay [4] it was -0.0436; in [5] it was 0.073; in assay [6], -0.0405; in assay [7] it was 0.0121. Moreover, the composite z-score was 0.314 in assay [8], -0.484 in assay [9] and 0.471 in [10]. The z-score in [2] was -1.66.
As for `CO[C@H]1COC(=O)CCC[C@H](C)[C@H](OC)COC(=O)CC=C[C@@H]1C`, the composite z-score in [1] is -1.46; in assay [3] it was 0.804; in assay [4], -0.294; in assay [5], -1.2; in assay [6], -0.156; in [7], -0.138. In addition, the figures for the composite z-score in [8], in assay [9] and in [10] were -0.258, 0.307 and -0.0936, respectively. In [2], this compound returned a z-score of -1.34.
Consider `O=C1[C@H]2[C@H]3[C@H](O)[C@H](O)CC(=NOCc4ccccc4)[C@H]3CC[C@H]2C(=O)N1C1CCCCC1`, for which the composite z-score is 0.656 in assay [1]; 0.531 in assay [3]; 0.55 in assay [4]; 0.158 in assay [5]; -0.0572 in [6]; 0.0754 in [7]. For the same compound, the composite z-score in assay [8] is 0.165; in [9], -0.106; in [10], 1.01. For the same compound, the z-score in assay [2] is 0.409.
Turning to `CO[C@H]1COC(=O)[C@H](C)COC(=O)[C@H](C)NC(=O)CC=C[C@H]1C`, the composite z-score in assay [1] is 0.429; in assay [3] it was 0.945; in [4], -0.891; in assay [5], -1.85; in [6], -0.154; in [7], 0.0121. Also, the composite z-score in assay [8] is -0.41; in assay [9], 0.143; in [10], -0.369. Also, the z-score in assay [2] was -0.935.
As to `COC(=O)CC=C[C@@H](C)[C@@H](C=NOC(C)CN1CCCCc2nc(C)c(C)cc21)OC` (stereo not given in full), the composite z-score is 1.04 in assay [1]; 1.11 in assay [3]; -0.452 in assay [4]; -1.05 in assay [5]; -0.1 in [6]; -0.138 in assay [7]. Also, the composite z-score in assay [8] is -0.619; in [9] it was 0.449; in assay [10] it was 0.143. Further, the z-score in [2] is -1.23.
Turning to `CCN1C(=O)[C@H]2[C@H]3[C@H](O)[C@H](O)CC(=NOCC[C@@H]4C=C[C@H](OC(C)=O)[C@@H](COC(C)=O)O4)[C@@H]3CC[C@H]2C1=O`, the composite z-score in assay [1] is -0.263; in assay [3] it was 0.736; in [4], -0.207; in [5] it was -0.225; in assay [6], 0.0102; in assay [7] it was 0.0899. For the same compound, the composite z-score is 0.029 in [8], -0.359 in assay [9] and 0.391 in assay [10]. This compound had a z-score in [2] of -1.04.
Regarding `CC(CCN1CCc2nc(-c3ccccc3)c(-c3ccccc3)cc2C1)=NO[C@@H](C)c1cc(-c2c(C)cc(C)cc2C)no1`, the composite z-score was -0.324 in assay [1]; -0.372 in [3]; 0.445 in [4]; -0.0323 in [5]; -0.256 in assay [6]; -0.428 in assay [7]. Moreover, the composite z-score in assay [8] was -0.0211; in [9], -0.0029; in [10] it was 1.33. Moreover, in [2], the z-score was -1.47.
With `COC(=O)[C@@H]1CC[C@H](C)[C@@H](c2ccc(C)cc2)N1C(=O)c1ccc(C=NOC[C@H]2O[C@H](c3ccccc3)C=C[C@@H]2Oc2ccc(OC)cc2)cc1`, the composite z-score in assay [1] is 0.404; in assay [3], 0.35; in [4], -0.156; in assay [5], -0.551; in assay [6] it was 0.0104; in assay [7], -0.234. The composite z-score in assay [8] is 0.0498; in assay [9], 1.18; in assay [10], 0.304. Further, the z-score in [2] was -0.739.
As to `COC(=O)[C@H](C)NC(=O)CCC1CC(OC(=O)NCc2ccc3c(c2)OCO3)CC2(CCCC(COC(=O)NCCc3ccc(Cl)cc3)O2)O1` (stereo not given in full), the composite z-score in assay [1] was 0.536; in assay [3] it was 1.13; in assay [4] it was -0.209; in assay [5], -0.97; in assay [6], -0.0367; in [7] it was 0.0893. Also, the composite z-score in assay [8] was -0.111; in [9] it was 0.288; in assay [10], 0.202. The compound also returned a z-score in assay [2] of -0.562.
For the compound `COc1ccc(OC[C@@H](CO)OC)cc1`, the composite z-score in assay [1] was 0.0047; in [3], 0.178; in assay [4], -0.584; in [5], -0.671; in assay [6], -0.244; in assay [7], 0.0639. Moreover, the composite z-score in assay [8] was -0.0448; in assay [9], 0.551; in assay [10], 0.0276. This compound yielded a z-score in assay [2] of -0.719.
Regarding `O=C1CCCC=C1C(O)COCc1ccccc1` (stereo not given), the composite z-score in [1] is -1.61; in assay [3] it was -0.0061; in assay [4] it was -0.0384; in assay [5], -1.3; in assay [6] it was 0.026; in assay [7] it was -0.269. For the same compound, the composite z-score in assay [8] is -0.172; in assay [9] it was 0.381; in assay [10], 0.032. In addition, in assay [2], the z-score is -0.45.
Turning to `O=C1C2=CC[C@H]3C(=O)N(c4ccc(F)cc4F)C(=O)[C@H]3[C@H]2[C@H](O)[C@@H]2O[C@H]12`, the composite z-score was 0.356 in [1]; 0.662 in assay [3]; -0.232 in [4]; -0.773 in [5]; -0.206 in assay [6]; -0.352 in assay [7]. The values for the composite z-score in assay [8], in [9] and in assay [10] were -0.553, 0.335 and 0.455, respectively. In addition, the z-score in assay [2] is -0.155.
